MARV entry inh: qHTS for inhibitors of binding or entry into cells for Marburg Virus; Marburg virus pseudotyped entry inhibition, cell reporter; 1.8% of 300,000 active; Potency, µM (series often up to 37.8 µM), for the others: top-dose activity change, negative = inhibition, actives largely listed as inhibitors; AID 540276, 2011; calls by dose curve; tested in HEK293 cells; note: potency is the fitted concentration of half-maximal effect; % is set by controls: 0 for no effect and ±100 for the full control effect
Vaccinia Venus: qHTS for Stage-Specific Inhibitors of Vaccinia Orthopoxvirus: Venus Reporter Primary qHTS; Vaccinia virus Venus reporter expression, fluorescence; Potency, µM (highest dose often 36.5 µM), for the others: at the highest dose activity change, negative = inhibition, most hits filed as inhibitors; 0.46% of 330,000 active; AID 720580, 2013; calls by dose curve; tested in A549 cells; note: potency is the fitted concentration of half-maximal effect; % is set by controls: 0 for no effect and ±100 for the full control effect; nearly all actives have a fitted effect of over 30% in size
CHX counter: Cycloheximide Counterscreen for Small Molecule Inhibitors of Shiga Toxin. cell reporter, cycloheximide protein synthesis inhibition counterscreen. max response, %. 12% of 300,000 active; in the data active = max response mostly above about 13%, no sharp cut-off; inactive = mostly below about 14%; note: read at 38.3 µM for the half of the compounds with a filed dose; 0% is about no effect
Lassa entry inh: qHTS for Inhibitors of binding or entry into cells for Lassa Virus | AID 540256, 2011 | 1.2% of 300,000 active | Potency, µM (highest dose often 37.9 µM), without a hit: top-dose activity change, negative = inhibition, most hits filed as inhibitors | Lassa virus pseudotype entry inhibition, cell reporter; calls by dose curve; tested in HEK293 cells; note: potency is the fitted concentration of half-maximal effect; % is set by controls: 0 for no effect and ±100 for the full control effect; nearly all actives have a fitted effect of over 50% in size
Shiga toxin inh: A qHTS for Small Molecule Inhibitors of Shiga Toxin; 9.2% of 290,000 active; Vero cells, Shiga toxin protein synthesis inhibition reporter; inhibition, % at 38.7 µM; in the data active = inhibition mostly above about 28%, no sharp cut-off; inactive = mostly below about 43%; note: 0% is about no effect
VACV mCherry inh: qHTS for Stage-Specific Inhibitors of Vaccinia Orthopoxvirus: mCherry Reporter Primary qHTS | 0.63% of 310,000 active | AID 720579, 2013 | Vaccinia virus mCherry reporter infection, fluorescence | Potency, µM (titrated, usually from 36.5 µM), for the others: at the highest dose activity change, negative = inhibition, usual class: inhibitors; calls by dose curve; tested in A549 cells; note: potency is the fitted concentration of half-maximal effect; % is set by controls: 0 for no effect and ±100 for the full control effect; nearly all actives have a fitted effect of over 35% in size
Numbers without * were called inactive; i = inactive; ? = inconclusive; . = not tested or not shown; [ ] = another dose, or the depositor's remark. This is one part of a sample in which hits are shown more often than they occur.

SMILES	MARV entry inh	Vaccinia Venus	CHX counter	Lassa entry inh	Shiga toxin inh	VACV mCherry inh
Cc1ccc(NC(=O)/C(C#N)=C/c2ccsc2)c(C)c1	10.1%	-13.8%	43.4*	?	101.8*	-6.7%
CCc1ccccc1NC(=O)Cn1cccc1C1=NC(c2ccccc2)CO1 (stereo not drawn)	?	-4.4%	-2.9	-0.8%	14.3	i
COc1ccc(C2OC3=C(Nc4cc(C)c(C)cc4N3)C2=O)cc1 (stereo not drawn)	.	-17.7%	30.0*	.	76.6*	i
COc1ccc(C(c2nnnn2Cc2ccccc2)N2CCN(c3nc4ccccc4s3)CC2)cc1 (stereo not drawn)	?	-22.8%	-3.3	11.2µM*	-8.2	.
Cc1ccc(OCc2nc(-c3cccnc3)no2)cc1C	?	-8.3%	25.0*	?	72.6*	-16.9%
Cc1cc(SCC(=O)c2ccc(Cl)cc2)nc(=O)[nH]1	.	.	43.2*	.	52.3*	.
COc1ccc(CCNC(=O)c2ccc(CN3CCOCC3)cc2)cc1	?	-6.4%	3.9	-2.4%	6.5	-16.0%
CCCC(=O)Nc1ccc2oc(=O)ccc2c1	-4.9%	2.3%	8.9	-28.1%	7.3	-6.3%
Cc1ccc(-c2nc(-c3ccncc3)no2)cc1	?	-9.2%	52.0*	?	71.6*	i
CCc1c(C)c2cc3c(c(C)c2oc1=O)OCN(CCc1ccc(OC)c(OC)c1)C3	-9.8%[46.1 µM]	-8.1%	.	1.4%[46.1 µM]	.	-17.6%
O=C(O)CCc1cc(F)c(S(=O)(=O)N2CCN(S(=O)(=O)c3ccc4c(c3)OCCO4)CC2)cc1F	.	.	-2.1	.	-6.5	.
COc1ccc2c(c1)C1=NN(/C(C)=C\C(C)=O)C(c3ccccc3)C1CC2 (stereo not drawn)	-2.7%	-4.2%	26.3*	13.4%	71.1*	-2.9%
CCC(C)N=C1CC(C)(C)CC(=O)/C1=C(/O)Cc1ccccc1 (stereo not drawn)	?	0.0%	5.0	-1.5%[46.1 µM]	-12.6	i
COc1nn(-c2ccccc2)c(=O)c(Cl)c1Cl	?	28.2µM*	1.1	?	12.5	?
CCOc1ccc(NC(=O)c2ccc(-c3ccccc3)s2)cc1	-3.1%[46.1 µM]	1.7%	.	18.1%[46.1 µM]	.	6.4%
CCCc1noc(-c2ccc(-c3ccccc3)cc2)n1	?	-6.0%	65.5*	4.6%	145.8*	-13.9%
Cc1ccccc1OCC(=O)Nc1nnc(SCc2cc(=O)n3cccc(C)c3n2)s1	.	-5.8%	.	3.1%[46.1 µM]	.	-17.1%
COc1ccccc1CNC(=O)CSc1ccsc1[N+](=O)[O-]	.	.	43.2*	.	85.3*	.
NC(CSCSCC(N)C(=O)O)C(=O)O (stereo not drawn)	.	0.0%	.	.	.	i
C[C@H]1CC[C@H]2C(=O)N(Cc3ccccc3)C[C@@H](O)CN2[C@H]1c1cccc(Br)c1	10.3%[14.2 µM]	.	.	?	.	.
COc1ccc(CN2CCC3(CC2)c2ccccc2[C@@H](NC(=O)c2ccccc2)[C@@H]3O)cc1O	.	-9.6%	.	.	.	i
Fc1ccc(Cn2cccc2C2=NC(c3ccccc3)CO2)cc1 (stereo not drawn)	26.4%	0.0%	68.7*	13.2%	74.9*	-2.5%
CC(/C=N/NC(=O)c1cccc(F)c1)=C\c1ccccc1	.	.	51.0*	.	103.5*	.
Cc1cccc(N2CN(Cc3cccnc3)CNC2=S)c1C	2.9%	-6.6%	15.2*	11.1%	-6.4	i
COc1ccc2c(c1)CCc1c(C(=O)Nc3ccc(F)c(Cl)c3)noc1-2	-12.3%[46.1 µM]	-3.0%	.	22.1%[46.1 µM]	.	-9.3%
SMILES	MARV entry inh	Vaccinia Venus	CHX counter	Lassa entry inh	Shiga toxin inh	VACV mCherry inh
Cc1ccc(-c2nn(CCC(=O)O)cc2/C=C\C(=O)c2ccc(Br)cc2)cc1	.	.	15.9	.	-4.6	.
O=C(Nc1ncc([N+](=O)[O-])s1)c1ccccc1Br	.	.	49.6*	.	65.1*	.
Cc1cc(C)c(NC(=O)c2ccc(CN3CCc4ccccc4C3)cc2)c(C)c1	?	?	6.5	15.8µM*	-4.2	.
CCCCNC(=O)Nc1ccc([C@@](O)(C(=O)OCC)C(F)(F)F)cc1	-1.1%	.	.	.	.	.
Brc1ccc2c(c1)C(OC1CN3CCC1CC3)c1ccccc1CS2 (stereo not drawn)	3.98µM*	11.2µM*	-8.3	?	-22.4	?
CCOc1cccc2sc(N(CCN(CC)CC)C(=O)c3ccco3)nc12	.	-9.5%	.	8.2%[46.1 µM]	.	-8.0%
COc1ccc(NC2=CC(=O)CC(C)(C)C2)cc1	.	.	-2.0	.	15.4	.
COCCNC(=O)CCn1c(=O)c2cc(OC)c(OC)cc2n(CC(=O)Nc2ccccc2OC)c1=O	8.8%[46.1 µM]	-2.7%	.	10.9%[46.1 µM]	.	-6.0%
COc1ccccc1CNC(=O)CSC1=NCCS1	4.3%[46.1 µM]	-3.4%	19.0*	-5.9%	27.5	-21.9%
C/C(=N\O)C1CCCCC1	.	.	-2.6	.	15.6	.
Cc1ccc(OCc2csc(N)n2)cc1	-2.9%	-7.3%	34.6*	?	83.3*	i
Cc1ccc(C(=O)Cn2nnc(-c3cccs3)n2)cc1	.	.	31.7*	.	79.2*	.
CCCC(=O)N=C1SC2CS(=O)(=O)CC2N1c1ccc(-c2nc3ccc(C)cc3s2)cc1 (stereo not drawn)	?	-5.4%	43.6*	?	106.1*	-20.9%
Oc1ccc(N=Nc2ccc3c(c2)OCCO3)c(O)c1	.	.	22.3*	.	25.4	.
C[C@@H]1CN=C(Nc2ccc(N(C)C)cc2)S1	7.8%	.	.	.	.	.
Cn1nc(-c2ccc(Cl)cc2)nc2c(=O)n(C)c(=O)nc1-2	0.1%	2µM*	25.3	.	21.6*	2µM*
O=C(NCCOc1ccc(F)cc1)c1ccccc1SCc1ccccc1	11.2µM*	1.2%	0.9	?	-1.8	i
CCOc1ccc2nc(NC(=O)c3c([N+](=O)[O-])cnn3CC)sc2c1	-4.5%	-13.5%	-1.9	15.8%	14.9	-9.0%
O=C(CSc1ccc2ccccc2n1)c1ccc2c(c1)OCO2	56.3%	.	53.5*	?	104.3*	.
O=C(Nc1ccc(Cl)c(-c2nc3ccccc3[nH]2)c1)c1ccc2c(c1)OCO2	?	?	19.8*	?	-39.7	?
CC(=O)Nc1ccccc1OCCOc1ccc(Br)cc1	?	-23.4%	4.9	?	17.2	12.6µM*
CN(CCCCCC(=O)/C=N\O)Cc1ccccc1	-0.3%	.	.	.	.	.
COC(=O)C1=C(C(=O)c2ccccc2)C(c2ccc(O)c(OC)c2)n2nnnc2N1 (stereo not drawn)	6.9%	3.1%	-2.5	0.1%	-6.5	.
CCC(C)(C)NC(=O)C(C(C)C)N(CC1CCCO1)C(=O)CNS(=O)(=O)c1ccccc1 (stereo not drawn)	-29.2%[46.1 µM]	-10.9%	19.2	11.4%	-14.2	-9.7%
COc1ccc(CCNC(=O)CCn2c(=O)c3cccn3c3cccnc32)cc1OC	6.6%[46.1 µM]	-10.8%	2.1	-21.3%[46.1 µM]	10.0	-2.2%
CCOC(=O)C1(CCCc2ccccc2)CCN(Cc2cn(CC)nc2C)CC1	8.91µM*	-21.9%	-3.4	?	8.0	-2.0%
COc1cc2c(NC3CCN(C)CC3)nc(N3CCCN(C)CC3)nc2cc1OCC1CCCCN1 (stereo not drawn)	.	15.8µM*	.	.	.	5.01µM*
O=C(NCc1cccs1)c1nn(-c2ccccc2)nc1CO	-8.8%[46.1 µM]	-28.0%	.	?	.	-19.6%
